Reference: PubChem BioAssay AID920 (The Scripps Research Institute Molecular Screening Center, 2007)
The campaign covered roughly 200,000 compounds. About 700 (0.35%) were called active.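 How the source made its calls: active means inhibition above a set limit, the mean inhibition across all tested compounds plus 3 SD (cut at about 34% in these data); inactive means the rest.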 The full list was thinned out, with actives kept by preference.

Experiment: blockers of IFN-gamma driven STAT1 reporter – cell-based, HTS, luciferase reporter, primary screen (AID 920);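 further: 0% = IFN-gamma with DMSO and 100% = IFN-gamma with 300 µM nifuroxazide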
Details: NIH 3T3 STAT1-luciferase reporter, luminescence, at 5.5 µM, stronger effect = higher value

Which inhibition does the source give for `Cc1nc2ccc(N3CCN(C)CC3)cc2nc1C` here?
Its inhibition is -26.2% (inactive).

For `COc1cccc(-c2nc3ccc(N4CCN(C)CC4)cc3[nH]2)c1`, which inhibition is on record?
Its inhibition is 63.1% (active).

For `CN1CCN(c2cc(N3CCNCC3)ccc2[N+](=O)[O-])CC1`, which inhibition is on record?
Its inhibition is 12.4% (inactive).

For `COc1ccc(CCn2c(O)c(C=NCCCn3ccnc3)c(=O)[nH]c2=O)cc1OC`, which inhibition is on record?
Its inhibition is -4.43% (inactive).

For `CN(C)/C=C(\C=[N+](C)C)c1[nH]ncc1[N+](=O)[O-]`, which inhibition is on record?
Its inhibition is -9.13% (inactive).
